Active and inactive are the calls of the source. No stated cut-off is given here; in the data, active means fold change mostly below about -2 (no sharp cut-off); inactive means mostly above about -1.8.
Assay: modulation of TERT promoter-driven luciferase – cell-based, luciferase reporter, human, primary screen (AID 1259240)
Details: A2780 TERT promoter luciferase reporter, 16 h; at 20 µM, fold versus average of vehicle-only wells

Which fold change does the source give for `O=C(CCCc1nnc2n3nc(-c4ccccc4)nc3c3ccccc3n12)NCC1CCCO1` (stereo not given) here?
Its fold change is 1.2 (inactive).

With `CCc1cccc(Nc2nc3ccccc3n3nnnc23)c1` as the compound, how does the fold change read?
The fold change was -12.7 (active).

For `CCN1/C(=C/C=C/c2sc3cc(NC(C)=O)ccc3[n+]2CC)Sc2cc(NC(C)=O)ccc21`, which fold change is on record?
Its fold change is -2.62 (active).

For `Cn1c(=O)oc2cc(S(=O)(=O)N3CCCC(C(=O)NCCN4CCCC4)C3)ccc21` (stereo not given), which fold change is on record?
Its fold change is 1.73 (inactive).

For `COc1ccc(-c2nnc3c4ccccc4c(C)nn23)cc1S(=O)(=O)NC(C)C`, which fold change is on record?
Its fold change is -1.07 (inactive).

For `CCN1CCN(C(=O)CSc2nc(-c3ccco3)cc(C(F)(F)F)n2)CC1`, which fold change is on record?
The fold change was -1.46 (inactive).

Which fold change does the source give for `Cc1cc(C)nc(SCC(=O)Nc2ccc(S(=O)(=O)Nc3onc(C)c3C)cc2)n1` here?
The fold change was 1.02 (inactive).

Which fold change does the source give for `CS(=O)(=O)Nc1ccc(C2=NN(S(C)(=O)=O)C(c3ccccc3)C2)cc1` (stereo not given) here?
The fold change was 1.5 (inactive).

Which fold change does the source give for `Brc1cccc(-c2nc3cnccn3c2NC2CCCCC2)c1` here?
Its fold change is -1.11 (inactive).

For `CN(C)C(=O)c1ccc2c(c1)n(C)c(=O)n2C`, which fold change is on record?
The fold change was 1.05 (inactive).

Which fold change does the source give for `O=C(CCN1C(=O)c2ccccc2S1(=O)=O)Nc1cccc(Br)c1` here?
The fold change was 1.01 (inactive).

For `Cn1c(-c2ccc(N)cc2)nc2cc(N)ccc21`, which fold change is on record?
The fold change was -1.51 (inactive).

With `COc1ccc(C(=O)CSc2nnc(Cc3cc(=O)[nH]c(=O)[nH]3)n2-c2ccc(Cl)cc2)cc1` as the compound, how does the fold change read?
The fold change was -1.34 (inactive).

With `Cc1ccc2nc(NC3=NCN(Cc4ccco4)CN3)nc(C)c2c1` as the compound, how does the fold change read?
The fold change was 1 (inactive).

Which fold change does the source give for `COC(=O)c1ccc(-c2ccc(/C=C3/NC(=O)N(c4ccccc4)C3=O)o2)cc1` here?
Its fold change is -2.59 (active).

With `COCCn1cc(/C=C2/C(=O)Nc3ccccc32)c2ccccc21` as the compound, how does the fold change read?
Its fold change is 1.23 (inactive).

Which fold change does the source give for `COc1cccc(N=c2oc3c(OC)cccc3cc2S(=O)(=O)c2ccccc2)c1` here?
Its fold change is -1.92 (inactive).

With `O=C(CSc1nncc2ccccc12)Nc1ccccc1` as the compound, how does the fold change read?
Its fold change is 1.07 (inactive).

With `O=C1C2CCCCC2C(=O)N1c1nc2nc(-c3ccccc3)cc(=O)n2[nH]1` (stereo not given) as the compound, how does the fold change read?
Its fold change is 1.17 (inactive).

For `O=C(O)c1c2c(nc3ccc(S(=O)(=O)N4CCC(C(=O)N5CCCCCC5)CC4)cc13)CCCC2`, which fold change is on record?
Its fold change is 1.03 (inactive).

With `CC(C)C(NS(=O)(=O)c1cccc2nsnc12)C(=O)N1CCCCCC1` (stereo not given) as the compound, how does the fold change read?
The fold change was 1.11 (inactive).

For `COC(=O)c1ccc(CSc2nc(-c3ccco3)nc3c2c(=O)n(C)c(=O)n3C)o1`, which fold change is on record?
The fold change was -1.08 (inactive).

With `COc1ccc(NC(=O)CN2N=NC3C(=O)N(c4ccc(Cl)cc4)C(=O)C32)c(OC)c1` (stereo not given) as the compound, how does the fold change read?
The fold change was -1.12 (inactive).

With `Cc1ccc2c(c1)c(-c1ccccc1)nc1nncn12` as the compound, how does the fold change read?
Its fold change is 1.67 (inactive).

Which fold change does the source give for `Cc1cc(C(=O)N2CCC(C)CC2)on1` here?
Its fold change is 1.62 (inactive).

For `Cc1cc(=O)oc2c1c(C)nn2-c1ccc(C(=O)O)cc1`, which fold change is on record?
The fold change was -2.62 (active).

With `O=C(Nc1ccc(F)cc1)C(=O)Nc1ccc2nc3n(c(=O)c2c1)CCCCC3` as the compound, how does the fold change read?
The fold change was -1.07 (inactive).

For `CCOC(=O)C1CCCN(c2c(N3CCC(N4CCCCC4)CC3)c(=O)c2=O)C1` (stereo not given), which fold change is on record?
The fold change was -1.11 (inactive).

Which fold change does the source give for `Cc1noc(C(=O)NC(C)C)c1Cl` here?
The fold change was 1.11 (inactive).

For `O=C(O)CN1C(=O)/C(=C/c2ccc(SCc3ccccc3)o2)SC1=S`, which fold change is on record?
The fold change was 1.04 (inactive).

For `CCCCNc1c(N2CCN(C(=O)OCC)CC2)c(=O)c1=O`, which fold change is on record?
Its fold change is 1.31 (inactive).

Which fold change does the source give for `COc1ccc(-c2nc3s/c(=C\c4cccc(Cl)c4)c(=O)n3n2)cc1OC` here?
The fold change was -1.08 (inactive).

For `O=C(CSc1nnc2ccc3ccccc3n12)Nc1ccc2c(c1)OCCO2`, which fold change is on record?
Its fold change is 1.3 (inactive).

For `COc1ccc2oc(=O)c(S(=O)(=O)c3ccc(C(C)C)cc3)cc2c1`, which fold change is on record?
The fold change was 1.21 (inactive).

For `COc1cc(OC)cc(-c2cc(N)n(S(=O)(=O)Cc3ccccc3)n2)c1`, which fold change is on record?
Its fold change is 1.16 (inactive).

With `Cc1cccc(CCn2c(=O)c3ccccc3n(Cc3cc(=O)n4ccccc4n3)c2=O)c1` as the compound, how does the fold change read?
The fold change was -1.38 (inactive).

Which fold change does the source give for `COc1ccc(S(=O)(=O)n2nc(-c3ccc(OC)cc3OC)cc2N)cc1` here?
Its fold change is 1.19 (inactive).

For `N=c1n(CCN2CCOCC2)c2ccccc2n1CC(O)c1ccco1` (stereo not given), which fold change is on record?
Its fold change is -2.53 (active).

Which fold change does the source give for `CCOC(=O)C1CCN(c2c(NCCN(C)C)c(=O)c2=O)CC1` here?
Its fold change is 1.32 (inactive).

With `CCc1cccc2c1NC(=O)C2(O)CC(=O)c1cccs1` (stereo not given) as the compound, how does the fold change read?
The fold change was 1.14 (inactive).
